The source of these data is the OligoGym collection.
Also: reference of the scale not given here.

One assay deals with SPATA2. The assay can be described thus: pooled miR-30 sensor sort-seq; sequence = guide strand. The note with it: shRNA.
In turn, TGAGTGGATTTCTAGCATCTGC showed a sensor-assay potency score (higher = more potent) of -1.11.
Still for that read-out and setting: the figure for TTGTCCTTCACTTGTGAGTGGA is -0.193; for TCTTCCAGTAATGTCGACTTGA it is 0.423; for TGAGACTTTTGAACACTGGGTG it is 0.544.
Still for that read-out and setting: under TGGAACTGCACGTACTTCCGAA stands -0.761; under TTGTGAGTGGATTTCTAGCATC, -1.52; under TCATAGAACTGGATCAGCCGGA, 0.651.
The same measure, in the same setting: under TTGATGTAGCCCTTGGAGCTGG stands -0.512.
TTGACAGTACAGTAAGAGGGGC came in with a sensor-assay potency score (higher = more potent) of -0.34.
In the case of TCTGAGCAGCCACACATCCGGC, the sensor-assay potency score (higher = more potent) was -1.47.
The same measure, in the same setting: the figure for TCACTCTTTTTGTAGCAGGGGT is -0.679.

In another assay the target is SPATA5L1. Described as above. The note with it: shRNA.
With AAAAACTTCTTGAAACTCCTGT, the sensor-assay potency score (higher = more potent) amounted to 1.07.
On the same count and under the same terms, the figure for TATCTAATCTTCCAGGTCGTAA is -0.994.
In turn, TTGAACATCACATCCTGTCTTG registered a sensor-assay potency score (higher = more potent) of 0.227.
As for TTATCTAATCTTCCAGGTCGTA, the sensor-assay potency score (higher = more potent) was -0.899.
On the same count and under the same terms, under TTGCTTGTCGAAATATCTGAGA stands -0.878.
On to TTCTGAATCTCCAACAAACGGT, for which the sensor-assay potency score (higher = more potent) was -0.635.
The same measure, in the same setting: under TTGTCTTAAGTCCAACACCATC stands -1.76; under TTAACTTCAGTTTTACATCTTC, 0.121; under TAGATGATCTTATCTAATCTTC, -0.209.
The same measure, in the same setting: under TTCTTGAACATCACATCCTGTC stands -0.27; under TGATCTTATCTAATCTTCCAGG, -0.767; under TAATCTTCCAGGTCGTAACAAA, -1.18.

Another assay addresses SPATS2L. The description is as above. The note with it: shRNA.
The sequence TTCTTCTTTAACTTTATCCATT returned a sensor-assay potency score (higher = more potent) of -1.35.
Still for that read-out and setting: the figure for TTCGTTAGCAGAATCTGTGGAC is 0.593; for TATATTCTGATTGACACTCTTT it is 0.138.
TTGTCTTTAGCATCTTTGTTGC: the sensor-assay potency score (higher = more potent) was -0.548.
Same read-out and setting: the figure for TTGAATTGCACTGCCATCCACA is 0.0707; for TTGATCTTCTTCACGGAACTAT it is -0.0493.
The same measure, in the same setting: the figure for TATTGTTCTTCTTTTTTCCTGT is 0.296; for TTGTTGGGAACAACTGATCTAA it is -0.513.
Same read-out and setting: the figure for TTCATTATTGCTTTTGTTGGGA is 0.203.
Take TATCTAGTTAGAGAAACGGTGC: the sensor-assay potency score (higher = more potent) is -0.565.
The sequence TTGGTTAGAAGATCCATTCTGC had a sensor-assay potency score (higher = more potent) of 0.635.
On the same count and under the same terms, under TTTAGAACTTGAATTGCACTGC stands 0.683.

For the next assay, the target named is SPESP1. The description is as above. The note with it: shRNA.
Turning to TTTTATTACTTGTTCGTCCTAC, the sensor-assay potency score (higher = more potent) is 0.295.
On the same count and under the same terms, under TATTGAATACTGTAGCAGCTTT stands -0.369.
With TCCATGTGTAACTAGCTCCTTA, the sensor-assay potency score (higher = more potent) was -0.658.
The sequence TTGTTTTTAATTTATGTTCTGC came in with a sensor-assay potency score (higher = more potent) of 0.0799.
On the same count and under the same terms, under TTGTTTTGCAGCTGGCTCCGGC stands -0.682.
